From the supplement of paper PMC10849652
About 7,900 targets were measured; listed, in parts, are those with a hit and a random draw of the rest. About 0.6% of all pairs of compound and target were hits.

Each target was assayed with C1=CC2=C(C=CC(=C2)/C=C\3/C(=O)NC(=NCC4=CC=CS4)S3)N=C1 (assay: log2 fold change, soluble protein after heating vs DMSO (PISA); higher = thermal stabilisation; K562 cells, 10 uM, 30 min; active = over 0.2 and 3.5 SD of the protein, either way, in both replicates (recomputed)).
Method in brief: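 K562 cells at 2×10^6 cells/mL were given 10 μM compound for 30 min. Aliquots then went through 3 min of heating across 48°C-58°C, were pooled, and were extracted in PBS with 0.5% NP-40 at 4°C, and the supernatant after 21,000xg for 90 min was quantified by TMTpro 16plex LC-MS/MS with channel sums equalised. Thermal stability relative to control samples, from duplicates, is given as log2 fold change.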

UniProt Q00577, sequence (Q00577 whole entry, looked up): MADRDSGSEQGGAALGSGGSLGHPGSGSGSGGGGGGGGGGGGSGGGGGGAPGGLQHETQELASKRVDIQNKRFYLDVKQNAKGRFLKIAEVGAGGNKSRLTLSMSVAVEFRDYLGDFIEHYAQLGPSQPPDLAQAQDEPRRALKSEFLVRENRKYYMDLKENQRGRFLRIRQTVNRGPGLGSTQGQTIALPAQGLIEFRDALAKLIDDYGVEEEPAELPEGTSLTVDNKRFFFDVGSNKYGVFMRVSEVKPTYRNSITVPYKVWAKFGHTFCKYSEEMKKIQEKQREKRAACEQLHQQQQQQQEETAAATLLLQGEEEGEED
UniProt Q86T03, sequence (Q86T03 whole entry, looked up): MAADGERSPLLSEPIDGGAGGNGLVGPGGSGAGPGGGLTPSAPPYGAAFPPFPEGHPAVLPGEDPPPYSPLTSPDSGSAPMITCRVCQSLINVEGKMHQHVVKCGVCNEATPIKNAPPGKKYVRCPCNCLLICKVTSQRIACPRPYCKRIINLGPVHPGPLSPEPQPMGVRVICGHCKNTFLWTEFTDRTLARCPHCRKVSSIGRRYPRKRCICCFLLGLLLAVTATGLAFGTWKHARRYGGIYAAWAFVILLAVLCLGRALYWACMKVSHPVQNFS
UniProt Q10713, sequence (Q10713 whole entry, looked up): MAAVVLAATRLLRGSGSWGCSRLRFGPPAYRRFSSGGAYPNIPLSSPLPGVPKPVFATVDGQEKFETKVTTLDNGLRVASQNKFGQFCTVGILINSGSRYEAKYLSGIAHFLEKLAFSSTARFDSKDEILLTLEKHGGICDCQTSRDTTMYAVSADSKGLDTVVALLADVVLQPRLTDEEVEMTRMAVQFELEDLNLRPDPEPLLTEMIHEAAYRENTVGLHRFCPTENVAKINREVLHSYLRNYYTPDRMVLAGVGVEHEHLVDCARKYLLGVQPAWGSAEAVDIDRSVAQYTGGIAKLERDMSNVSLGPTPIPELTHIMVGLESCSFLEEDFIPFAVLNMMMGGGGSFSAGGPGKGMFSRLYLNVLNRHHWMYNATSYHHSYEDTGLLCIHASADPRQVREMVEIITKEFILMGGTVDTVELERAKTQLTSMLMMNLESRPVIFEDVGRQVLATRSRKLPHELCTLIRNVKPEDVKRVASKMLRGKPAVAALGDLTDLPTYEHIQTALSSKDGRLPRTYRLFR
UniProt Q92968, sequence (Q92968 whole entry, looked up): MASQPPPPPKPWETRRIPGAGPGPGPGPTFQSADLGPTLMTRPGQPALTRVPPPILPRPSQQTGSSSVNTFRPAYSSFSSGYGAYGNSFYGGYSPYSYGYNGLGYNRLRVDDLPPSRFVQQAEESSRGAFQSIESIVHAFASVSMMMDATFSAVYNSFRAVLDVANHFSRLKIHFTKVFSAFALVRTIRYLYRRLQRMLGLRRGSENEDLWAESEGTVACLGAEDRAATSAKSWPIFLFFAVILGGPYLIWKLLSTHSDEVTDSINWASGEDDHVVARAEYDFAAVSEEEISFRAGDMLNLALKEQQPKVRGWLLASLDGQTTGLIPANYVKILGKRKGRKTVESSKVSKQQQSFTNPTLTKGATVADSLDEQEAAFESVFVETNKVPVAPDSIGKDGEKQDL
UniProt P53609, sequence (P53609 whole entry, looked up): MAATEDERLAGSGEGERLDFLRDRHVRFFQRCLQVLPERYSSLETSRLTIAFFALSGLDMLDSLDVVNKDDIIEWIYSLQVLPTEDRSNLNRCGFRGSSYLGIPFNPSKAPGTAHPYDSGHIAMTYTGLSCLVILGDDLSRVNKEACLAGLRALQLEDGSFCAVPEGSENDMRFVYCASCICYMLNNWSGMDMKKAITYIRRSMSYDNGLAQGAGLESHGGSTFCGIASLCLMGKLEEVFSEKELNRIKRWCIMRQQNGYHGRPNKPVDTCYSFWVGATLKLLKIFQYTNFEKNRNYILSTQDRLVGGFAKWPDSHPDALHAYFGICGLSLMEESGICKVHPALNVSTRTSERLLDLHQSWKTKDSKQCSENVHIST
UniProt Q9UMR5, sequence (Q9UMR5 whole entry, looked up): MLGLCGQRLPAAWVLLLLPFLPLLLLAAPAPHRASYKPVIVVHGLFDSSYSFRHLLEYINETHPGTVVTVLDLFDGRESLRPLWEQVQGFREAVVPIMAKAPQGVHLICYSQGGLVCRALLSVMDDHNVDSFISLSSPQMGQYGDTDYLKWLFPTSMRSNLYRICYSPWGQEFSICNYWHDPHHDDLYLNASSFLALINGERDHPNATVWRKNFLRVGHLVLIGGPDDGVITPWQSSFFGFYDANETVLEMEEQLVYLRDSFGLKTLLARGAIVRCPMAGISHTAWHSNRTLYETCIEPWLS
UniProt Q9Y244, sequence (Q9Y244 whole entry, looked up): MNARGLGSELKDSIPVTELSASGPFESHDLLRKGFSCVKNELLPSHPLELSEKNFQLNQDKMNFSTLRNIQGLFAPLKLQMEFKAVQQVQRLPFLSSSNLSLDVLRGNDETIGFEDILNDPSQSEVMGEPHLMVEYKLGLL
UniProt P13861, sequence (P13861 whole entry, looked up): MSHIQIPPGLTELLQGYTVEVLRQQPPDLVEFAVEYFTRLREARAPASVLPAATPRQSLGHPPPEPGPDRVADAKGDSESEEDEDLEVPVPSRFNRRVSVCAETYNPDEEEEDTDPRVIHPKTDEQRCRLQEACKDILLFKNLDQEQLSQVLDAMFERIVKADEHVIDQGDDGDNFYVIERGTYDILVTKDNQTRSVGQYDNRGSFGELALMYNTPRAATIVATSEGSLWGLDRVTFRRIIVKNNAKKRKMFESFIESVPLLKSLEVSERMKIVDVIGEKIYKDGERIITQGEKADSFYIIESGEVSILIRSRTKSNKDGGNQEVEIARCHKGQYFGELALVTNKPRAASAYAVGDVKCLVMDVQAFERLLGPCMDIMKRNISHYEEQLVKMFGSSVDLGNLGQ
UniProt P42338, sequence (P42338 whole entry, looked up): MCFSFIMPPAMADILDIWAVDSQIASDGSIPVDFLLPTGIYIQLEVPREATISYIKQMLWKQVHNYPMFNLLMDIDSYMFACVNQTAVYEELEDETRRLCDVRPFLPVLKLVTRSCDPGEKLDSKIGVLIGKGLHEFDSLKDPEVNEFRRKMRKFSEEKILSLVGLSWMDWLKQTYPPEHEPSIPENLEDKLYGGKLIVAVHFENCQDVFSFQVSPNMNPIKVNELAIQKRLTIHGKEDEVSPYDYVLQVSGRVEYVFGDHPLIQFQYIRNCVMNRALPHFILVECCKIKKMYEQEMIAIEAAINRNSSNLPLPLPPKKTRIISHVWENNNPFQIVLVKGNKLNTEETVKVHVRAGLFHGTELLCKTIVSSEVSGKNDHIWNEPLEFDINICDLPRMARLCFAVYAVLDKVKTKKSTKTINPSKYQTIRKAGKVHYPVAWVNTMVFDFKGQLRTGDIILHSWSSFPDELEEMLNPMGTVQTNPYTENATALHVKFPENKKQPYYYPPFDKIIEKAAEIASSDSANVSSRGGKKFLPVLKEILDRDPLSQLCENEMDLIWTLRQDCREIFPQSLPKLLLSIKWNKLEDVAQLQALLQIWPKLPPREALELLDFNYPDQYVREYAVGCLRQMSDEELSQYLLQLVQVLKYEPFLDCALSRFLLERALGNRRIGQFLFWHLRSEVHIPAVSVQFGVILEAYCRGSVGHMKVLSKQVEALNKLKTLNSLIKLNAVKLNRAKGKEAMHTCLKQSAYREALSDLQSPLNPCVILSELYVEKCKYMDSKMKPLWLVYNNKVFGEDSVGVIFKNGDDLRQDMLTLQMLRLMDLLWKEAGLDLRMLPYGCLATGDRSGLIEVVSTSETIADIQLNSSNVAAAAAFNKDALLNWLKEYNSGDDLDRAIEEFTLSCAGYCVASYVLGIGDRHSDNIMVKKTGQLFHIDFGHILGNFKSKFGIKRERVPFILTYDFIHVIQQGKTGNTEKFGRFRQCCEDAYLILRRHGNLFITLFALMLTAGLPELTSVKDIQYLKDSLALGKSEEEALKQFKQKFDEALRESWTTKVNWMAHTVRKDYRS
UniProt Q9UHX1, sequence (Q9UHX1 whole entry, looked up): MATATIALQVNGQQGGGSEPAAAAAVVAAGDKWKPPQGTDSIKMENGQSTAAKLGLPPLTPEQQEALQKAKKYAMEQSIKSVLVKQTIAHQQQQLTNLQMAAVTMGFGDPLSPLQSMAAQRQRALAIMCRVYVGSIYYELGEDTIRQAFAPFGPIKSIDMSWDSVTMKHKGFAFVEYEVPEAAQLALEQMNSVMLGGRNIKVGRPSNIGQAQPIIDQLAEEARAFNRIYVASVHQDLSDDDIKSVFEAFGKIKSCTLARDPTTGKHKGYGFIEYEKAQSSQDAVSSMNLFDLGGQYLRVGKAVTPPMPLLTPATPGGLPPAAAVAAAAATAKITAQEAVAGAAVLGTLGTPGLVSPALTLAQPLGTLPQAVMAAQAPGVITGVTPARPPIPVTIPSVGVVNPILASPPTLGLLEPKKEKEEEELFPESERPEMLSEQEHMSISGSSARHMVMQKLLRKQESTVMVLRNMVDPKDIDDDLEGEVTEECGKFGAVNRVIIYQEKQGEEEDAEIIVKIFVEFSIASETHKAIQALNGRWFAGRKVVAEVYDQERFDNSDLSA
UniProt P49585, sequence (P49585 whole entry, looked up): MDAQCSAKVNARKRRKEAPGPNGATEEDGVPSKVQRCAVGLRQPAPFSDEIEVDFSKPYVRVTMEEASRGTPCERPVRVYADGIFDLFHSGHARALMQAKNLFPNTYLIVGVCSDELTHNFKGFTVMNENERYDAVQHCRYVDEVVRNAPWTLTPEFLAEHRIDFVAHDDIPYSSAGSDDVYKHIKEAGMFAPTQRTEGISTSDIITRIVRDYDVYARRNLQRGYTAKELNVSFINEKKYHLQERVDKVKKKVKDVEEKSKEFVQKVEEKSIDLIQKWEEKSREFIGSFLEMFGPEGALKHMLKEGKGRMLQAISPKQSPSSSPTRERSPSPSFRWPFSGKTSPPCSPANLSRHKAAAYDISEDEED
UniProt Q7RTV0, sequence (Q7RTV0 whole entry, looked up): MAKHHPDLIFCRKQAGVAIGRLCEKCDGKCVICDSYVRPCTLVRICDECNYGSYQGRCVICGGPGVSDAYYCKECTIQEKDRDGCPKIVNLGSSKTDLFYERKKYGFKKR

log2 fold change, inactive:
PHF5A (UniProt Q7RTV0) -0.049
PRKAR2A (UniProt P13861) 0.082
PRUNE1 (UniProt Q86TP1) -0.034
POMP (UniProt Q9Y244) -0.073
PPT2 isoform 3 (UniProt Q9UMR5) -0.026
PIP4P1 isoform 2 (UniProt Q86T03) -0.104
POLD1 (UniProt P28340) 0.023
PGGT1B (UniProt P53609) 0.049
PPP1R14A (UniProt Q96A00) -0.036
PRMT3 (UniProt O60678) 0.066
PEX11B (UniProt O96011) 0.056
PCYT1A (UniProt P49585) 0.019
PISD (UniProt Q9UG56) 0.034
PSMD5 (UniProt Q16401) 0
PRPF40A (UniProt O75400) 0.032
PDIK1L (UniProt Q8N165) 0.034
PMPCA (UniProt Q10713) 0.03
PDCD2L (UniProt Q9BRP1) 0.006
PSMC6 (UniProt P62333) -0.031
PRKAB1 (UniProt Q9Y478) -0.06
PDSS2 (UniProt Q86YH6) 0.053
POLA1 (UniProt P09884) -0.032
PGM3 isoform 4 (UniProt O95394) 0.092
PSMD3 (UniProt O43242) -0.022
PARL (UniProt Q9H300) 0.016
PEX13 (UniProt Q92968) 0.048
PURA (UniProt Q00577) -0.156
PSMB4 (UniProt P28070) -0.024
PIK3CB (UniProt P42338) 0.081
PPP2R5C isoform 4 (UniProt Q13362) -0.039
PUF60 (UniProt Q9UHX1) -0.071
PRKACA (UniProt P17612) -0.034
PRPSAP2 (UniProt O60256) -0.06
PHKA2 (UniProt P46019) -0.011
PTPN12 (UniProt Q05209) 0.022
RAB11FIP1 (UniProt Q6WKZ4) 0.02
